# Compounds without any hit were thinned out: in the full panel of roughly 83,000, 20% have a hit.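 Values shown are percent growth following 48 h exposure of cells in 96-well plates to a single concentration of compound; below 10 was considered active.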 Calls of active or inactive are those of the source.
# System: SW-620 colon
# Assay: NCI-60 one-dose screen, 48 h (100 = growth as untreated, 0 = no growth, -100 = all killed)
# Conditions: 10 µM unless noted
row,Structure (SMILES),growth
1,COc1ccc(C2=Nc3c(N)ncnc3NC(c3cccc(Nc4ccnc5cc(C(F)(F)F)ccc45)c3)C2)cc1 (stereo not given),62.3% (inactive)
2,Clc1ccc(-c2cn3ccsc3n2)c(Cl)c1Cl,96.8% (inactive)
3,CCSC1=CC(=O)c2ccccc2C1=O,54.9% (inactive)
4,Fc1ccc2c(c1)c(-c1nc(-c3c[nH]c4ncccc34)cs1)cn2CCCN1CCOCC1,24.9% (inactive)
5,C[Se]C(=O)CC1=C2C=C(F)C=CC2/C(=C\c2ccc(S(C)=O)cc2)C1C (stereo not given),4.55% (active)
6,COc1cc(N2C(=O)[C@H](c3ccccc3)C2c2ccc(SC)cc2)cc(OC)c1OC (stereo not given in full),25.2% (inactive)
7,Cc1ccc(/C=C2\CN(C(=O)C(Cl)Cl)C/C(=C\c3ccc(C)cc3)C2=O)cc1,-66.6% (active)
8,CCCCCCC(CCCC)COC(=O)c1ccc(Cl)cc1 (stereo not given),109% (inactive)
9,Cc1ccc2nc(Cl)c(Cn3nnnc3SCc3ccccc3)cc2c1,96.1% (inactive)
10,O=C(O)c1cn(C2CC2)c2cc(N3CCN(C(=O)N/N=C/c4ccccc4)CC3)c(F)cc2c1=O,110% (inactive)
11,CC12CCC(/C(=C/NNc3ccc([N+](=O)[O-])cc3[N+](=O)[O-])C1=O)C2(C)C (stereo not given),64.8% (inactive)
12,CCOC(=O)Cn1c(=O)c2c3ccccc3n(C)c2n2nnc(-c3ccccc3)c12,95.7% (inactive)
13,COc1cc(C#Cc2ccc(=O)oc2C#Cc2ccccc2)cc(OC)c1OC,8.07% (active)
14,COc1ccc(C/C(C)=C(/c2ccc(OCCN3CCCCCC3)cc2)c2ccc(OC(=O)NCc3ccccc3)cc2)cc1,81.4% (inactive)
15,Cc1c2cc[nH]c(=O)c2c(C)c2c1[nH]c1ccc(OC(=O)c3ccccc3)cc12,28% (inactive)
16,Clc1nccc2c(-c3csc(-c4c[nH]c5ccccc45)n3)c[nH]c12,7.87% (active)
17,Cc1cccc(-n2c(C)nc3ccc(N4CCCNC4=O)cc3c2=O)c1,104% (inactive)
18,Cc1nn(-c2ccccc2)c(N2CCCCC2)c1/C=N/NC(=O)Cn1c(=O)sc2ccccc21,81% (inactive)
19,C#CCOc1cccc(-c2ncc3cc(NC(=O)CCl)ccc3n2)c1,-58.3% (active)
20,C=CCOC(=O)C1=C(C)NC(=O)NC1c1c(Cl)n(C)c2ccccc12 (stereo not given),98.6% (inactive)

row,Structure (SMILES),growth
1,Cc1ccc(C(=O)c2ccc(CC(=O)N/N=C/c3ccc(O)cc3O)n2C)cc1,42.2% (inactive)
2,COc1cc(C(=O)/C=C/c2c(-c3cccs3)nc3ccccn23)cc(OC)c1OC,4.78% (active)
3,CC(/C=C1\SC(=S)N(CC(=O)NC(Cc2c[nH]c3ccccc23)C(=O)O)C1=O)=C\c1ccccc1 (stereo not given),104% (inactive)
4,CC(C)[C@@]12C[C@@H](OC(=O)COC(=O)c3ccccc3)[C@@](C)(O1)[C@@H]1CC[C@@H](C)[C@H]1[C@@H]2OC(=O)/C=C/c1ccccc1,100% (inactive)
5,COc1ccc2c(c1)c(-c1nonc1-c1cn(C)c3ccc(OC)cc13)cn2C,16.3% (inactive)
6,O=C(Cn1nnc2ccccc21)Nc1ccc(-c2nc3ccccc3s2)cc1,94.5% (inactive)
7,CC(=O)c1c(Nc2ccc(F)c(F)c2F)[nH]c2c(F)cc(F)cc2c1=O,7.98% (active)
8,CC/C=C1/C(=O)C=C[C@@H]1C/C=C\CCCC(=O)OC,14.9% (inactive)
9,O=C(CCCCCCN1CC(=O)N2[C@@H](C3CCCCC3)c3[nH]c4ccccc4c3C[C@H]2C1=O)NO,47% (inactive)
10,COc1cc(C(=O)c2c(-c3ccccc3)oc3c(OC)cccc23)cc(OC)c1O,22.7% (inactive)
11,O=C1NC(=C(Cl)Cl)/C(=N/S(=O)(=O)N2CCCCC2)N1,-62.3% (active)
12,COc1ccc(C2=CN3CC=CCC3CC2=O)cc1 (stereo not given),101% (inactive)
13,CCN(CC)c1ccc(/C=N/NC(=O)c2ccc(Nc3ccnc(C(F)(F)F)c3)cc2)c(O)c1,41.5% (inactive)
14,S=c1[nH]c2cc(Cl)ccc2o1,94.2% (inactive)
15,NC(=S)N/N=C/c1cn(-c2ccccc2)nc1-c1cc2ccccc2oc1=O,22.7% (inactive)
16,COc1ncc2cc1NS(=O)(=O)c1cccc(c1)C(=O)NCC1=CC=C(S1)c1ncnc3c1SC2=C3C,3.04% (active)
17,CN(C)c1ccc(-c2cc(-c3ccc(Nc4nc(Nc5ccc(Cl)cc5)nc(Nc5ccc(Cl)cc5)n4)cc3)nc(N)c2C#N)cc1,92.8% (inactive)
18,Cc1ccc(N=Nc2c(N)nn(-c3ccccc3)c2N)cc1,23.2% (inactive)
19,CCN1C(=O)N(CC)C2C1NN=C1SCC(=O)N12 (stereo not given),73.7% (inactive)
20,COP(=O)(OC)c1nnn(-c2cccc([N+](=O)[O-])c2)c1C,100% (inactive)

# System: MCF7 breast
# Assay: as above
# Conditions: 10 µM unless noted
row,Structure (SMILES),growth
1,COc1ccc(C2=Nc3c(N)ncnc3NC(c3cccc(Nc4ccnc5cc(C(F)(F)F)ccc45)c3)C2)cc1 (stereo not given),30.1% (inactive)
2,Clc1ccc(-c2cn3ccsc3n2)c(Cl)c1Cl,0.866% (active)
3,CCSC1=CC(=O)c2ccccc2C1=O,12.9% (inactive)
4,Fc1ccc2c(c1)c(-c1nc(-c3c[nH]c4ncccc34)cs1)cn2CCCN1CCOCC1,22% (inactive)
5,C[Se]C(=O)CC1=C2C=C(F)C=CC2/C(=C\c2ccc(S(C)=O)cc2)C1C (stereo not given),15.5% (inactive)
6,COc1cc(N2C(=O)[C@H](c3ccccc3)C2c2ccc(SC)cc2)cc(OC)c1OC (stereo not given in full),6.93% (active)
7,Cc1ccc(/C=C2\CN(C(=O)C(Cl)Cl)C/C(=C\c3ccc(C)cc3)C2=O)cc1,-32.1% (active)
8,CCCCCCC(CCCC)COC(=O)c1ccc(Cl)cc1 (stereo not given),101% (inactive)
9,Cc1ccc2nc(Cl)c(Cn3nnnc3SCc3ccccc3)cc2c1,87.9% (inactive)
10,O=C(O)c1cn(C2CC2)c2cc(N3CCN(C(=O)N/N=C/c4ccccc4)CC3)c(F)cc2c1=O,97.3% (inactive)
11,CC12CCC(/C(=C/NNc3ccc([N+](=O)[O-])cc3[N+](=O)[O-])C1=O)C2(C)C (stereo not given),50.6% (inactive)
12,CCOC(=O)Cn1c(=O)c2c3ccccc3n(C)c2n2nnc(-c3ccccc3)c12,81.8% (inactive)
13,COc1cc(C#Cc2ccc(=O)oc2C#Cc2ccccc2)cc(OC)c1OC,44.6% (inactive)
14,COc1ccc(C/C(C)=C(/c2ccc(OCCN3CCCCCC3)cc2)c2ccc(OC(=O)NCc3ccccc3)cc2)cc1,29.9% (inactive)
15,Cc1c2cc[nH]c(=O)c2c(C)c2c1[nH]c1ccc(OC(=O)c3ccccc3)cc12,20.3% (inactive)
16,Clc1nccc2c(-c3csc(-c4c[nH]c5ccccc45)n3)c[nH]c12,49.6% (inactive)
17,Cc1cccc(-n2c(C)nc3ccc(N4CCCNC4=O)cc3c2=O)c1,97.8% (inactive)
18,Cc1nn(-c2ccccc2)c(N2CCCCC2)c1/C=N/NC(=O)Cn1c(=O)sc2ccccc21,67.3% (inactive)
19,C#CCOc1cccc(-c2ncc3cc(NC(=O)CCl)ccc3n2)c1,-21.6% (active)
20,C=CCOC(=O)C1=C(C)NC(=O)NC1c1c(Cl)n(C)c2ccccc12 (stereo not given),94.8% (inactive)

row,Structure (SMILES),growth
1,Cc1ccc(C(=O)c2ccc(CC(=O)N/N=C/c3ccc(O)cc3O)n2C)cc1,39.2% (inactive)
2,COc1cc(C(=O)/C=C/c2c(-c3cccs3)nc3ccccn23)cc(OC)c1OC,7.96% (active)
3,CC(/C=C1\SC(=S)N(CC(=O)NC(Cc2c[nH]c3ccccc23)C(=O)O)C1=O)=C\c1ccccc1 (stereo not given),94.8% (inactive)
4,CC(C)[C@@]12C[C@@H](OC(=O)COC(=O)c3ccccc3)[C@@](C)(O1)[C@@H]1CC[C@@H](C)[C@H]1[C@@H]2OC(=O)/C=C/c1ccccc1,81.9% (inactive)
5,COc1ccc2c(c1)c(-c1nonc1-c1cn(C)c3ccc(OC)cc13)cn2C,20.7% (inactive)
6,O=C(Cn1nnc2ccccc21)Nc1ccc(-c2nc3ccccc3s2)cc1,28.9% (inactive)
7,CC(=O)c1c(Nc2ccc(F)c(F)c2F)[nH]c2c(F)cc(F)cc2c1=O,0.843% (active)
8,CC/C=C1/C(=O)C=C[C@@H]1C/C=C\CCCC(=O)OC,15.6% (inactive)
9,O=C(CCCCCCN1CC(=O)N2[C@@H](C3CCCCC3)c3[nH]c4ccccc4c3C[C@H]2C1=O)NO,51.6% (inactive)
10,COc1cc(C(=O)c2c(-c3ccccc3)oc3c(OC)cccc23)cc(OC)c1O,14.1% (inactive)
11,O=C1NC(=C(Cl)Cl)/C(=N/S(=O)(=O)N2CCCCC2)N1,10.1% (inactive)
12,COc1ccc(C2=CN3CC=CCC3CC2=O)cc1 (stereo not given),105% (inactive)
13,CCN(CC)c1ccc(/C=N/NC(=O)c2ccc(Nc3ccnc(C(F)(F)F)c3)cc2)c(O)c1,13.9% (inactive)
14,S=c1[nH]c2cc(Cl)ccc2o1,105% (inactive)
15,NC(=S)N/N=C/c1cn(-c2ccccc2)nc1-c1cc2ccccc2oc1=O,33.3% (inactive)
16,COc1ncc2cc1NS(=O)(=O)c1cccc(c1)C(=O)NCC1=CC=C(S1)c1ncnc3c1SC2=C3C,-12.5% (active)
17,CN(C)c1ccc(-c2cc(-c3ccc(Nc4nc(Nc5ccc(Cl)cc5)nc(Nc5ccc(Cl)cc5)n4)cc3)nc(N)c2C#N)cc1,41.9% (inactive)
18,Cc1ccc(N=Nc2c(N)nn(-c3ccccc3)c2N)cc1,7.61% (active)
19,CCN1C(=O)N(CC)C2C1NN=C1SCC(=O)N12 (stereo not given),18% (inactive)
20,COP(=O)(OC)c1nnn(-c2cccc([N+](=O)[O-])c2)c1C,97.9% (inactive)
